# From PubChem BioAssay AID1021 (Emory University Molecular Libraries Screening Center, 2008)
# “And” between values parts separate entries of the source, which are not always exact repeats. Equal values may be shown once. The whole screen tested about 220,000 compounds, of which about 2,100 (0.95%) were called active. The entries come from a sample that favours actives as a whole. Unmarked numbers belong to inactive results.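 Rule for the calls: active = compounds that cut the binding signal by more than half at the single screening dose; inactive = the rest.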
# Biological target: Induced myeloid leukemia cell differentiation protein Mcl-1 (Homo sapiens) (UniProt Q07820)
# Test: Mcl-1/Bid binding inhibitors, primary screen, biochemical, TR-FRET, 1536-well (AID 1021);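 note: His-tagged Mcl-1 with europium anti-His antibody binding Bid BH3 peptide; 0% = Mcl-1 plus peptide wells and 100% = peptide-only wells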
# Conditions: TR-FRET Mcl-1/Bid-Dy647 peptide binding, at 21.7 µM, active compounds read high
# Chain of Induced myeloid leukemia cell differentiation protein Mcl-1 (Homo sapiens) (Q07820 whole entry, looked up): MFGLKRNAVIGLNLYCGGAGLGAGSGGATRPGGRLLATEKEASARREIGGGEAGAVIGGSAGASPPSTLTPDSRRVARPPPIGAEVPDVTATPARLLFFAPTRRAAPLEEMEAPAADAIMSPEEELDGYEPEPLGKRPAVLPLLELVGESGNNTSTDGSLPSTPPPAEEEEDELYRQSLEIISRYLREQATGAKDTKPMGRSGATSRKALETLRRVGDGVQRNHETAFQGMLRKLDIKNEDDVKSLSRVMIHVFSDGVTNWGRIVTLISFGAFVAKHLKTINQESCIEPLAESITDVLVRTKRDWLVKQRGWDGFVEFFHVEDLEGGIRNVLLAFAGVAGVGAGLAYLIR
row,Structure (SMILES),inhibition
1,O=c1[nH]c2cccnc2n1-c1ccc([N+](=O)[O-])cc1,-13.5%
2,COc1cc(/C=N/Nc2nc3ccccc3s2)ccc1O,-5.09%
3,CCOC(=O)N1CCN(Cc2nc(Cc3cccc(C(F)(F)F)c3)no2)CC1,-53%
4,O=C(Nc1ccc2oc(-c3ccccc3F)nc2c1)c1ccco1,-18.3%
5,Cc1cccc(NC(=O)c2ccc3ccccc3n2)n1,-24%
6,O=C(O)CC12CC3CC(C1)CC(n1ncc(NCc4ccc(F)cc4)c(Cl)c1=O)(C3)C2,-0.52%
7,Cn1c(SCc2nc3ccccc3s2)nnc1-c1ccc2c(c1)OCO2,85.9% (active)
8,Cn1nccc1NC(=O)Nc1ccc(OC(F)(F)F)cc1,-8.69%
9,C#CCOCCOCCOCCNc1nc(N2CCN(C(=O)[C@H](Cc3ccc(O)cc3)n3cc(C(N)CC(C)C)nn3)CC2)nc(N2CCN(C(=O)[C@H](CCC(=O)O)n3cc(C(N)[C@H](C)CC)nn3)CC2)n1 (stereo partly specified),2.45%
10,O=C(NNC1=C(C(=O)C(F)(F)F)CCC1)c1ccncc1,-42.6%
11,CS(=O)(=O)N(CC(=O)NC1CCCC1)Cc1ccc(F)cc1,-0.58%
12,O=C(NC1CC1)C1=C[C@H](c2c[nH]c3ccccc23)C[C@H](OCc2ccc(CO)cc2)O1,-70.3%
13,N#CCC(=O)N/N=C/c1cn(Cc2ccc3ccccc3c2)c2ccccc12,25.7%
14,CC(=O)c1ccc(NC(=O)C(C)NCc2ccc(Cl)cc2)cc1 (stereo unspecified),3.24%
15,O=c1[nH]nc(SCCS(=O)(=O)c2ccc(F)cc2)n1-c1ccccc1C(F)(F)F,-37.5%
16,O=C1[C@@H]2C(c3cccnc3)=NO[C@@H]2C(=O)N1c1ccc(Cl)cc1Cl,-19.8%
17,CC(OC(=O)c1ccc(NS(=O)(=O)c2ccc3[nH]c(=O)[nH]c3c2)cc1)C(=O)Nc1cccc(Cl)c1Cl (stereo unspecified),-92.2%
18,O=c1c2[nH]c3ccc(Cl)cc3c2ncn1Cc1ccccn1,10.2%
19,C#CCOCCOCCOCCNc1nc(N2CCN(C(=O)[C@H](CCC(=O)O)n3cc(C(N)CO)nn3)CC2)nc(N2CCN(C(=O)[C@H](Cc3ccc(O)cc3)n3cc(C(N)[C@H](C)CC)nn3)CC2)n1 (stereo partly specified),62.7% (active)
20,O=C(C(NS(=O)(=O)c1cccc2nsnc12)c1ccccc1)N1CCN(c2ccccc2)CC1 (stereo unspecified),-29.6%
21,O=c1c2ccccc2nc(CSc2nnnn2-c2ccccc2)n1-c1ccccc1,67% (active)
22,C=CCn1c(COc2ccccc2)nnc1SCC(=O)NCC(=O)OCC,-8.17%
23,CCN(CC)CCCN=C(N)N,-18.1%

row,Structure (SMILES),inhibition
1,CCOC(=O)c1cn(CC)c2cc(F)c(F)cc2c1=O,-8.08%
2,CC(C)C(=O)N1CCC2(CC1)Oc1ccc(F)cc1C(=O)C21CC(c2ccccc2)=NO1 (stereo unspecified),-8.72%
3,O=C(NCc1ccco1)c1nn2cccnc2c1Cl,-10.8%
4,O=C(Cn1nnc(-c2ccccc2)n1)NCc1ccccc1,-1.82%
5,N#CCCCn1c(O)c(N=NC(=O)C(O)c2ccccc2)c2ccccc21 (stereo unspecified),-13.3%
6,CCCCc1nnc(NC(=O)CSc2nc(N)cc(=O)[nH]2)s1,-5.95%
7,COc1ccccc1C1CCN(c2ccc([N+](=O)[O-])cn2)CC1,-13.5%
8,Cc1cccc(OCc2ccc(C(=O)Nc3ccc(F)cc3)cc2)c1,11%
9,CCN1C(=O)/C(=C2/Sc3ccccc3N2CCCS(=O)(=O)O)SC1=S,-30.2% and -29.9%
10,O=C(C1CCCO1)N(c1ccc(F)cc1)C1C=CS(=O)(=O)C1 (stereo unspecified),-15.9%
11,O=C(C[n+]1ccc2c(c1)nnn2-c1ccccc1)c1ccc(Cl)cc1,-1.27%
12,O=C(Oc1cccc(N2C(=O)C3C4c5ccccc5C(c5ccccc54)C3C2=O)c1)c1ccco1 (stereo unspecified),92% (active)
13,O=c1cc(CCl)nc2scc(-c3ccccc3)n12,-18.4%
14,CSc1nc(C)cc(SC(C(C)=O)C(=O)Nc2ccccc2)n1 (stereo unspecified),-18.3%
15,O=c1c2ccccc2nnn1CSc1nnnn1-c1ccccc1,-28.6%
16,COc1ccc(C(=O)COC(=O)COc2ccc(C)c(C)c2)cc1,11.1%
17,COc1ccc(Nc2ncnc3sc(-c4ccccc4)cc23)c(OC)c1,-15%
18,Cn1c(CSCC(=O)Nc2ccccc2)nnc1SCc1ccccc1,1.29%
19,COc1ccc(CCNC(=O)COC(=O)C2CCCCC2)cc1,-25.9%
20,CCOc1cc2c(cc1OCC)C(C(=O)O)C(c1ccc(OC)c(O)c1)N(C)C2=O (stereo unspecified),-21.7%
21,C=CCOc1ccc(/C=N/NC(=O)C(C)Sc2ccccn2)cc1OCC (stereo unspecified),-8.6%
22,O=C(NCCCn1ccnc1)C(=O)NCC1OCCN1S(=O)(=O)c1cc(F)ccc1F (stereo unspecified),-20.9%
23,O=C(NCc1ccc2c(c1)OCO2)c1sccc1Br,-8.46%

row,Structure (SMILES),inhibition
1,NC1=NC(=O)S/C1=C\c1ccc(O)cc1,-45.3%
2,Cc1ccc(Nc2cc(=O)n(C3CCCCC3)c(=O)[nH]2)cc1C,94.6% (active)
3,CC1=CC=CN2C1=NC(=O)CC2(C)C(=O)N(CC(=O)NC1CCCC1)c1ccccc1C (stereo unspecified),50.7% (active)
4,Cc1ccc(-c2noc(CSc3nnnn3-c3ccccc3)n2)cc1,0.82%
5,O=C(O)CSc1nnc(-c2ccc3c(c2)OCO3)n1-c1ccccc1,-2.66%
6,Cn1c2ccccc2c2cc(/C=C(\NC(=O)c3ccccc3)C(=O)NCC(=O)O)ccc21,-1.08%
7,Cc1ccc2nc(-c3cccc(Br)c3)cc(C(=O)Nn3cnnc3)c2c1,-15.1%
8,CC(=O)Nc1cc(C(=O)O)ccc1S(=O)(=O)c1ccc(Cl)cc1,83% (active)
9,CCOC(=O)c1ccc(COC(=O)c2cc(=O)[nH]c3ccccc23)o1,-9.7%
10,COc1cccc(OC)c1CN(C)C(=O)c1cnccc1C(F)(F)F,-18.2%
11,CCOC(=O)C1CCCN(C(=O)COc2ccc(N(C)S(=O)(=O)c3ccc(C)cc3)cc2)C1 (stereo unspecified),-9.64%
12,CC(=O)Oc1cccc(N2C(=O)C3CC=C(Cl)CC3C2=O)c1 (stereo unspecified),-19.4%
13,CCOC(=O)c1cnc2[nH]c3ccccc3n2c1=O,10.7%
14,Cc1ccc(C2C3=C(Nc4[nH]n(-c5ccccc5)c(=O)c42)c2ccccc2C3=O)cc1 (stereo unspecified),84.6% (active)
15,O=C(COC(=O)Cn1cnc2ccccc21)Nc1cccc2c1C(=O)c1ccccc1C2=O,52.5% (active)
16,COCCN(CCOC)c1nc(N)c2c(N)nc3c(c2c1C#N)CC(=O)N3Cc1ccc(Cl)cc1,54.2% (active)
17,COc1ccccc1NC(=O)/C=C/C(=O)O,-31.9%
18,CCc1ccccc1NC(=O)CSc1nnc(-c2ccncc2)o1,-14.6%
19,c1ccc(CSc2nnc(-c3ccco3)c(-c3ccco3)n2)cc1,91.7% (active)
20,Cc1nn(Cc2ccccc2)c2c1C(c1ccccc1)C(C#N)=C(N)O2 (stereo unspecified),-17.5%
21,C=CCN(c1ccccc1C(=O)NCC(=O)OCC)S(=O)(=O)c1ccc(C)cc1,-11.3%
22,CCCCCOc1ccc(CSC2=NCCN2)cc1[N+](=O)[O-],-26.2%
23,COc1cc(OC)cc(C(=O)Nc2ccc(-c3nc4ccccc4o3)c(O)c2)c1,70.7% (active)

row,Structure (SMILES),inhibition
1,CN(C)c1ccc(Nc2c3c4c(cccc4n(C)c2=O)C(=O)c2ccccc2-3)cc1,59.4% (active)
2,NS(=O)(=O)c1cccc(NC(=O)COC(=O)/C=C/c2ccco2)c1,-10.4%
3,O=c1[nH]c2ccccc2n2c(-c3ccccc3)nnc12,64.9% (active)
4,CCOc1ccc(N=C2SC(C(=O)O)CC(=O)N2C)cc1 (stereo unspecified),3.39%
5,N=C1/C(=C/c2cccn2-c2cccc([N+](=O)[O-])c2)C(=O)N=C2SC=CN12,71.5% (active)
6,CNS(=O)(=O)c1ccc(N2CCCC2=O)c([N+](=O)[O-])c1,-4.05%
7,COc1ccc(C2c3c(C)nn(-c4ccccc4)c3NC(=O)N2c2ccccc2)cc1 (stereo unspecified),76.8% (active)
8,Cc1cccc(N2Cc3ccccc3C2=NC(=O)c2ccc(Cl)nc2)c1,-35.5%
9,Cc1cc(C)nc(Nc2ncn[nH]2)n1,-30%
10,CC(=O)Nc1cccc(/C(C)=N/NC(=O)c2ccccc2Cl)c1,-9.47%
11,O=[N+]([O-])c1cccc(Nc2c3ccccc3nc3ccccc23)c1,-10.4%
12,Cc1cc(C)n(CC(C)NCc2c(C(=O)N3CCOCC3)nc3c(C)cccn23)n1 (stereo unspecified),-17.6%
13,Cc1ccc(C(CC(=O)O)Nc2nc(N3CCCCC3)nc(N3CCCCC3)n2)cc1 (stereo unspecified),50.7% (active)
14,CCc1cc2cc(OC)ccc2nc1SCC(=O)Nc1cc(OC)c(OC)cc1C(=O)O,-3.27%
15,O=C(O)CC1S/C(=N\N=C/c2ccccc2O)N(c2ccc(O)cc2)C1=O (stereo unspecified),-24.9%
16,CS(=O)(=O)c1ccc2nc(NC(=O)CN3CCCCCC3)sc2c1,55.1% (active)
17,COc1ccc2[nH]c3c(=O)n(Cc4ccco4)cnc3c2c1,72.9% (active)
18,Nc1nnn(CC(=O)N/N=C/c2ccccc2)n1,-50.3%
19,O=C(Nc1ccccc1)c1ccc2c(c1)OCO2,1.56%
20,CCCCCC(=O)Nc1ccc(-c2cn3cccnc3n2)cc1,-4.56%
21,COc1cc(/C=N/NC(=O)CCc2n[nH]c(=O)[nH]c2=O)ccc1O,-25.6%
22,CC(Sc1nc2cc(Cl)ccc2s1)C(=O)Nc1ccc2c(c1)OCO2 (stereo unspecified),-1.87%
